Here are results for seven molecules from PubChem BioAssay (Tox21).

Values joined by “and” are separate entries in the source; they are usually repeats but may differ in a detail not shown here. Identical values can stand only once. Records with an inconclusive call do not appear. The source holds several records for some structures; these can differ, active in one and inactive in another. Active and inactive are the calls of the source. Unless noted, calls follow the shape of the dose curve; as a rule, active = well fitted curve in the direction sought with a large enough effect in the repeat runs; inconclusive = weak or mixed curves; inactive = no such curve, though single readings can be large; an effect the other way counts as inactive or inconclusive.

Test [1] in a line: qHTS assay to identify small molecule agonists of the progesterone receptor (PR) signaling pathway - cell viability counter screen (AID 1346799; calls by dose curve; also: nearly all actives have a fitted effect of over 45% in size; also: potency is read from the fitted curve at half-maximal effect). In a few lines: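 Luminescence from CellTiter-Glo, added after the beta-lactamase FRET read in the same wells, gave cytotoxicity in PR-UAS-bla HEK293T cells treated with compounds for 16 hr at 37C.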
A general note: Quantitative high-throughput screening tests each substance at several concentrations.

Test [2] can be described thus: qHTS assay to identify small molecule antagonists of the TGF-beta/Smad signaling pathway - cell viability counter screen (AID 1346824). Also: nearly all actives have a fitted effect of over 50% in size. Also: potency is read from the fitted curve at half-maximal effect. In a few lines: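 Cytotoxicity counter-screen run in the same wells as the beta-lactamase Smad reporter read: CellTiter-Glo luminescence after 30 min at room temperature. HEK 293T SBE-bla cells had 5 hr compound exposure at 37 C with TGF-beta1 (0.25 ng/mL stock).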

Test [3] in a line: qHTS assay to identify small molecule agonists of the TGF-beta/Smad signaling pathway - cell viability counter screen (AID 1346829). Also: nearly all actives have a fitted effect of over 45% in size. Also: potency is read from the fitted curve at half-maximal effect. In outline: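 Cytotoxicity counter screen: CellTiter-Glo luminescence (30 min, room temperature) measured in the SBE-bla HEK 293T reporter wells after 5 hr compound treatment at 37 C and the 2 hr substrate step.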
In test [4] the target is Thyrotropin-releasing hormone receptor (Homo sapiens) (UniProt P34981). In words: qHTS assay to identify small molecule antagonists of the thyrotropin-releasing hormone receptor (TRHR) signaling pathway (AID 1346877; active = well fitted inhibition curve with a large enough effect in the repeat runs, not every such curve was filed as active; also: potency is read from the fitted curve at half-maximal effect). In a few lines: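 HEK293/TRHR cells, 18 h, 37 °C; Ca2+ dye 2 h; cpd 5 min RT; TRH 1 nM final; fluorescence read 3 min, 1 s intervals; 15 concs, triplicate.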
Chain of Thyrotropin-releasing hormone receptor (Homo sapiens) (P34981 whole entry, looked up): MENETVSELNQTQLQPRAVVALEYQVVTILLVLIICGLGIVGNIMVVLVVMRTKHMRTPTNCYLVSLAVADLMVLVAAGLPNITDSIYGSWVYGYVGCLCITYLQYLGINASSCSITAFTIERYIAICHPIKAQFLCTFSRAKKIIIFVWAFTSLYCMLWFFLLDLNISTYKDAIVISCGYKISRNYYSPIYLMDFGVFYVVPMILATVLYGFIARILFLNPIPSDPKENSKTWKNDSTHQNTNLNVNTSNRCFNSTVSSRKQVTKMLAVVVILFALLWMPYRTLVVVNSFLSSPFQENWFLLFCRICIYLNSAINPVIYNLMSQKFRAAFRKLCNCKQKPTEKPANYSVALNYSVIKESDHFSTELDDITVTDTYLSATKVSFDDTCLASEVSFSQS

The target is the same in test [5]. In words: qHTS assay to identify small molecule agonists of the thyrotropin-releasing hormone receptor (TRHR) signaling pathway (AID 1346891; calls by dose curve; also: series mostly up to about 58 µM; % is scaled to controls: 0 for no effect and ±100 for the full control effect). In a few lines: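 Intracellular calcium rise, read as fluorescence every second for 3 min, served as the agonist signal in dye-loaded HEK293 cells expressing TRHR; each compound ran at 15 concentrations in triplicate.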

A short description of test [6]: Caspase-3/7 induction in HepG2 cells by small molecules, qHTS assay (AID 1346978). Also: nearly all actives have a fitted effect of over 15% in size. Also: potency is read from the fitted curve at half-maximal effect. In a few lines: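 Caspase-3/7 induction was measured by Caspase-Glo 3/7 luminescence (30 min, room temperature) after a 17 hr compound exposure of wild-type HepG2 cells seeded at 2,000 per well and pre-incubated 5 hr.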
Test [7] can be described thus: Caspase-3/7 induction in CHO-K1 cells by small molecules, qHTS cell viability counter screen (AID 1346979). Also: nearly all actives have a fitted effect of over 35% in size. Also: potency is read from the fitted curve at half-maximal effect. In outline:
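Cells (CHO-K1, wild type) are plated at 1,500 per well and incubated 5hr. Test compounds in DMSO are then pinned in, followed by 16hr at 37C and 5% CO2. Viability is read by CellTiter-Fluor fluorescence after 1hr.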

Test [8] can be described thus: Caspase-3/7 induction in CHO-K1 cells by small molecules, qHTS assay (AID 1346980). Also: nearly all actives have a fitted effect of over 15% in size. Also: potency is read from the fitted curve at half-maximal effect. In a few lines: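 Luminescent Caspase-Glo 3/7 read (30min, room temperature) quantified apoptosis induction. Cells were wild-type CHO-K1, treated with compound for 17hr at 37 C and 5% CO2.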
Test [9] can be described thus: Caspase-3/7 induction in HepG2 cells by small molecules, qHTS cell viability counter screen (AID 1346981). Also: nearly all actives have a fitted effect of over 30% in size. Also: potency is read from the fitted curve at half-maximal effect. In outline:
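Fluorescence read-out of live-cell protease activity (CellTiter-Fluor) after 1 hr with reagent. This was measured in the same wells as the caspase-3/7 luminescence, on HepG2 cells exposed to DMSO-dissolved compounds for 16 hr at 37 C.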

For test [10], the target named is Nuclear receptor subfamily 1 group I member 2 (Homo sapiens) (UniProt O75469). In words: Human pregnane X receptor (PXR) small molecule agonists, qHTS assay (AID 1346982). Also: nearly all actives have a fitted effect of over 35% in size. Also: potency is read from the fitted curve at half-maximal effect. As to activation: % is scaled to controls: 0 for no effect and ±100 for the full control effect. In a few lines:
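HepG2 PXR-Luc reporter line, 5% charcoal-stripped FBS; 5 hr pre-incubation, compound (DMSO) 24 hr at 37 C/5% CO2; ONE-Glo 30 min RT; luminescence read-out.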

Test [11] concerns the target Cytochrome P450 2D6 (Homo sapiens) (UniProt P10635). In words: Cytochrome P450 Family 2 Subfamily D Member 6 (CYP2D6) small molecule antagonists: luciferase reporter qHTS assay (AID 1671196). Also: nearly all actives have a fitted effect of over 50% in size. Also: potency is read from the fitted curve at half-maximal effect. In outline: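 Luminogenic proluciferin substrate, CYP2D6 enzyme; 10 min RT preincubation with compound, NADPH regeneration system added, 1 h RT. Stop/detection reagent, 20 min RT, luminescence read (RLU). Signal proportional to CYP activity.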
In general terms: Reporter assays use an easily measured gene product as a stand-in for the process of interest.

For test [12], the target named is Cytochrome P450 2C19 (Homo sapiens) (UniProt P33261). In words: Cytochrome P450 Family 2 Subfamily C Member 19 (CYP2C19) small molecule antagonists: luciferase reporter qHTS assay (AID 1671197). Also: nearly all actives have a fitted effect of over 65% in size. Also: potency is read from the fitted curve at half-maximal effect. In outline: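 Luminescent readout of CYP2C19 activity: luciferin product detected 20 min after adding detection reagent. Before that, compound and enzyme-substrate mix preincubated 10 min at room temperature; NADPH-regenerating system started a 1 h, 37C reaction. Ketoconazole as positive control.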
Chain of Cytochrome P450 2C19 (Homo sapiens) (P33261 whole entry, looked up): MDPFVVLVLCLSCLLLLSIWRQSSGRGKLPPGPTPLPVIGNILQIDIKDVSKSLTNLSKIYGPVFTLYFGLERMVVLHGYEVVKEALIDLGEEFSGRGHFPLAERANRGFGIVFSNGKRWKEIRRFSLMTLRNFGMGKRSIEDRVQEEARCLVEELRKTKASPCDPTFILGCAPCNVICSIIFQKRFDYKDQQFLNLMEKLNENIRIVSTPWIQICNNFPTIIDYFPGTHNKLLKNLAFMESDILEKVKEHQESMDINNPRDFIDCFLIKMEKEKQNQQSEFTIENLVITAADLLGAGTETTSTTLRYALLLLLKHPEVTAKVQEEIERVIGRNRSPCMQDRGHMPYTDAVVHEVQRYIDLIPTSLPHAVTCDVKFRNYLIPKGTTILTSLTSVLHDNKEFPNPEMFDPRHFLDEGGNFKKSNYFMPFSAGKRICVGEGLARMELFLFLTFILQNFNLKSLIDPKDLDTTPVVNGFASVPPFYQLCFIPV

The target of test [13] is Cytochrome P450 2C9 (Homo sapiens) (UniProt P11712). In words: Cytochrome P450 Family 2 Subfamily C Member 9 (CYP2C9) small molecule antagonists: luciferase reporter qHTS assay (AID 1671198). Also: nearly all actives have a fitted effect of over 50% in size. Also: potency is read from the fitted curve at half-maximal effect. In outline: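 Enzyme-substrate mix preincubated with compound 10 min at room temperature; reaction started with NADPH regeneration solution, 1 h 37C. Luminescent luciferin product read after 20 min detection reagent.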
Chain of Cytochrome P450 2C9 (Homo sapiens) (P11712 whole entry, looked up): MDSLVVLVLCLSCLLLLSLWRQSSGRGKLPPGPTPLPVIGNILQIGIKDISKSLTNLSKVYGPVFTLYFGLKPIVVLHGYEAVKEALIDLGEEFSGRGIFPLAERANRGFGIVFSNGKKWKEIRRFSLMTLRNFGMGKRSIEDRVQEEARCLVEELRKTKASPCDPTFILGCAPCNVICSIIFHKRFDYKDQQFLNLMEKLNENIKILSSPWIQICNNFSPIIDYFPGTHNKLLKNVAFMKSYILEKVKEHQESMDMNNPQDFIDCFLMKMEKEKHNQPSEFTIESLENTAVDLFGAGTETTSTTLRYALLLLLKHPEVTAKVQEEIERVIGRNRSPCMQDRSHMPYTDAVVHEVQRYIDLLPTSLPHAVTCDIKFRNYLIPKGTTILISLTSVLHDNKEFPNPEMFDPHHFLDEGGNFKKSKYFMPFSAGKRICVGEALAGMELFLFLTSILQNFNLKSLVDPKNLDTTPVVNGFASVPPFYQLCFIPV

The nature of test [14]: qHTS assay to identify small molecule agonists of the TGF-beta/Smad signaling pathway (AID 1346859; active = well fitted activation curve with a large enough effect in the signal ratio in the repeat runs, not every such curve was filed as active; the % refers to the signal ratio; also: series mostly up to about 77 µM; % is scaled to controls: 0 for no effect and ±100 for the full control effect). In a few lines: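 SBE-bla HEK 293T, 4,000 cells/well, plated o/n; cpd in DMSO, 5 hr, 37 C/5% CO2; B/G FRET substrate 2 hr RT; ex 405, em 460/530 nm.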
The nature of test [15]: qHTS assay to identify small molecule antagonists of the progesterone receptor (PR) signaling pathway - cell viability counter screen (AID 1346798). Also: potency is read from the fitted curve at half-maximal effect; nearly all actives have a fitted effect of over 50% in size. In a few lines:
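HEK293T PR-UAS-bla, 2% charcoal-stripped FBS; 4 hr pre-plate; cpd + R5020, 16 h 37C; LiveBLAzer read first; then CellTiter-Glo 30 min RT, luminescence.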

The nature of test [16]: Human pregnane X receptor (PXR) small molecule agonists, qHTS cell viability counter screen (AID 1346977). Also: nearly all actives have a fitted effect of over 50% in size. Also: potency is read from the fitted curve at half-maximal effect. In a few lines:
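PXR-Luc HepG2, 2,000 cells/well, 5% charcoal-stripped FBS; 5hr settle; cpd 24hr, 37C/5% CO2; CellTiter-Fluor at 23hr, read 1hr later (fluorescence).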

Test [17] concerns the target Nuclear receptor subfamily 1 group I member 2 (Rattus norvegicus) (UniProt Q9R1A7). In words: Rat pregnane X receptor (rPXR) activation by small molecules, qHTS assay (AID 1346983). Also: % is scaled to controls: 0 for no effect and ±100 for the full control effect; nearly all actives have a fitted effect of over 20% in size. The settings on record: rPXR luciferase reporter cells, One-Glo luminescence, 24 h; stronger effect = higher value. In outline: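 Luminescent readout (One-Glo luciferase, 30 min room temperature) followed 24 hr compound treatment at 37 C of rPXR cells plated 2,000 per well and preincubated 5hr; qHTS format with compounds delivered in DMSO.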

Test [18] deals with Nuclear receptor subfamily 1 group I member 2 (Homo sapiens) (UniProt O75469). In words: Human pregnane X receptor (PXR) activation by small molecules, qHTS assay (AID 1346985). Also: % is scaled to controls: 0 for no effect and ±100 for the full control effect; nearly all actives have a fitted effect of over 40% in size. In a few lines: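 DPX-2 cells (HepG2 co-transfected with a PXR response element and a CYP3A4-promoter luciferase construct) were seeded at 2,000 per well, rested 5 hr at 37C, then exposed to DMSO-dissolved compounds for 24 hr. Activation was read as luciferase luminescence.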
Chain of Nuclear receptor subfamily 1 group I member 2 (Homo sapiens) (O75469 whole entry, looked up): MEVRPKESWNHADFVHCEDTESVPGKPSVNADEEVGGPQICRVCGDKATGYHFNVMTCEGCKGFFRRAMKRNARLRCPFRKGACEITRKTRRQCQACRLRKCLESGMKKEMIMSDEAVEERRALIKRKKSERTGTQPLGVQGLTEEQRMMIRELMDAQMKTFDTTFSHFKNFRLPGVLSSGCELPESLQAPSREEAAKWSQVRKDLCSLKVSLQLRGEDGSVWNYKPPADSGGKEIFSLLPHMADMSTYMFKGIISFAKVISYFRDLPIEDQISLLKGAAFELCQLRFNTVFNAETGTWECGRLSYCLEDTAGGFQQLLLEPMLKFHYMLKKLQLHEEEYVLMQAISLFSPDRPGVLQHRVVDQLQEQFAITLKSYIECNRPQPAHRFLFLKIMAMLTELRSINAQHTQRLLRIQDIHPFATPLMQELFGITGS

Chain of Cytochrome P450 2D6 (Homo sapiens) (P10635 whole entry, looked up): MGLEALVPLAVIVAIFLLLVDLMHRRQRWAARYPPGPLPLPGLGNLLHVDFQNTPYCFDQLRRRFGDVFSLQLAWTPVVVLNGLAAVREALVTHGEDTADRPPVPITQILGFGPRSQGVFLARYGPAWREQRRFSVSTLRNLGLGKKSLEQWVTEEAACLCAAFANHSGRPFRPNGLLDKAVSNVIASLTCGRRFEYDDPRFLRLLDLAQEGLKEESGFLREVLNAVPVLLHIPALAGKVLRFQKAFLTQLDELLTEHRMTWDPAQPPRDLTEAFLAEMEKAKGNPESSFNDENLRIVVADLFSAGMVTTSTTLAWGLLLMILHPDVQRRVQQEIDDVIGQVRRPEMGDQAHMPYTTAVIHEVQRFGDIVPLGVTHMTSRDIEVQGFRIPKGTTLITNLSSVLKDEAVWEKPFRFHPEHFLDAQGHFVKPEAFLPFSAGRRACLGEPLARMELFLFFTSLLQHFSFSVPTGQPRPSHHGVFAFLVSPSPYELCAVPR
Chain of Nuclear receptor subfamily 1 group I member 2 (Rattus norvegicus) (Q9R1A7 whole entry, looked up): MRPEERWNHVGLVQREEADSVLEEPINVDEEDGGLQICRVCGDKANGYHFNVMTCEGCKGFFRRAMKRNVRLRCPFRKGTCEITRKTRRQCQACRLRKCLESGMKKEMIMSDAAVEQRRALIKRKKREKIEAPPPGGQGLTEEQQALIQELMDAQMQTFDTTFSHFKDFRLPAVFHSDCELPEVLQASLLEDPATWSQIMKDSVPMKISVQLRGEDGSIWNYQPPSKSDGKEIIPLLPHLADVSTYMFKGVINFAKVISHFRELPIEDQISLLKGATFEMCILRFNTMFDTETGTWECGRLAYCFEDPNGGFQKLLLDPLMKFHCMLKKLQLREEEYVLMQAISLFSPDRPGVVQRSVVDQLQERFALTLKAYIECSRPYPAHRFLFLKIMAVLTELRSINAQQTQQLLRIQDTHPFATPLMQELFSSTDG

As for `CCCCCCCCCCCCCC[P+](CCCC)(CCCC)CCCC`, the Potency in test [1] was 30.5 µM (active); in [2], 10.9 µM (active) and 27.5 µM (active); in test [3], 54.9 µM (active); in test [6] it was 48.6 µM (active); in [7], 2.42 µM (active) and 7.7 µM (active); in [9] it was 54.2 µM (active). Besides, the Potency is 2.16 µM (active) and 6.86 µM (active) in test [10]; 223 nM (active) and 399 nM (active) in test [11]; 56.1 µM (active) and 39.9 µM (active) in test [12]; 28.1 µM (active) and 50.2 µM (active) in [13]. The Potency entry in [4], in test [5] and in test [8] was “inactive” throughout.

In the case of `CCC(C)(C)C(=O)O[C@H]1C[C@@H](C)C=C2C=C[C@H](C)[C@H](CC[C@@H]3C[C@@H](O)CC(=O)O3)[C@H]21`, the Potency entry in test [2], in test [3], in test [4], in [5], in test [6] and in test [7] was “inactive” throughout. The Potency result in [8] is “inactive”. Also, the outcome in [14] was inactive.

Consider `CCCCCCCCCCCCc1ccccc1O`, for which the Potency is 38.6 µM (active) in test [15]; 53.8 µM (active) and 30.6 µM (active) in test [1]; 54.2 µM (active) and 54.9 µM (active) in test [2]; 49 µM (active) in test [3]; 47.9 µM (active) and 30.6 µM (active) in test [16]; 60.3 µM (active) and 54.5 µM (active) in test [6]. Also, the Potency in test [7] is 53.8 µM (active) and 54.5 µM (active); in test [8] it was 60.3 µM (active) and 68.6 µM (active); in [9] it was 60.3 µM (active) and 48.6 µM (active); in test [10], 6.03 µM (active); in [12], 1.57 µM (active) and 3.17 µM (active); in test [13] it was 7.01 µM (active) and 11.2 µM (active). Further, in test [14], the call was inactive. Further, the Potency result in test [4], in [5] and in test [11] was “inactive” in each case.

With `C=C(C)C(=O)O`, the Potency entry in [1], in test [2], in test [3], in test [4], in test [5] and in test [16] was “inactive” in each case. Further, the Potency entry in test [6], in test [7], in test [8], in test [9], in [10] and in test [11] was “inactive” each time. Besides, the Potency entry in test [12] and in test [13] was “inactive” in each case. Also, the molecule was called inactive in [14].

For the molecule `Cc1cc(Cc2cc(C)cc(C(C)(C)C)c2O)c(O)c(C(C)(C)C)c1`, the Potency in test [15] was 43.5 µM (active) and 48.6 µM (active); in test [1], 27.4 µM (active); in test [3], 43.9 µM (active) and 54.9 µM (active); in test [16], 39.8 µM (active) and 61.1 µM (active); in test [6], 61.4 µM (active); in test [8] it was 27.4 µM (active) and 61.1 µM (active). Moreover, the Potency is 61.4 µM (active) and 61.1 µM (active) in [9]; 5.05 µM (active) and 5.03 µM (active) in test [12]; 3.57 µM (active) and 3.56 µM (active) in test [13]. Also, the result in test [14] was inactive. Moreover, the Potency entry in test [4], in test [5] and in [11] was “inactive” in each case.

Take `CN(C)c1ccc(C(=C2C=CC(=[N+](C)C)C=C2)c2ccccc2)cc1`: the Potency in test [15] is 8.63 µM (active) and 6.68 µM (active) and 7.5 µM (active); in test [1] it was 9.69 µM (active) and 7.5 µM (active) and 8.41 µM (active); in test [2] it was 8.49 µM (active) [middle of 4 runs]; in test [3], 8.49 µM (active) [middle of 4 runs]; in test [4] it was 26.9 µM (active) and inactive; in test [16], 2.37 µM (active) [middle of 4 runs]. Further, the Potency is 4.33 µM (active) and 5.31 µM (active) and 5.96 µM (active) in test [6]; 5.96 µM (active) and 3.35 µM (active) in test [8]; 19.3 µM (active) and 13.3 µM (active) and 23.7 µM (active) in [9]; 7.97 µM (active) and 13.8 µM (active) and 15.5 µM (active) in test [11]. The molecule was called inactive in test [14]. Further, the Potency entry in test [5] and in test [18] was “inactive” throughout. The max activation in test [17] was 11.8% (inactive).

Take `O=C(Nc1ccccc1SSc1ccccc1NC(=O)c1ccccc1)c1ccccc1`: the Potency entry in test [2], in test [3], in test [4], in [5], in test [16] and in [6] was “inactive” each time. The Potency entry in [8] and in [11] was “inactive” in each case. Besides, in test [14], the outcome was inactive. For the same molecule, the Potency in [7] was 24.5 µM (active) and 27.3 µM (active); in test [12], 3.19 µM (active) and 2.52 µM (active); in test [13] it was 505 nM (active) and 564 nM (active).
